# Test results published in the supplement of paper PMC8728848.
# Many of the other results were omitted from the sample, so the strongest signals are more common in it than they were.
# Columns and labels:
# Test in all cases: glycan array binding signal (z-score within array); higher = stronger binding
# Conditions in all cases: glycan notation: IUPAC condensed, linker removed
# [1] = target: Fuc(a1-2)[Gal(a1-3)]Gal(b1-4)Glc
# Procedure, shortened: (§1)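 Arrays were curated from the Consortium for Functional Glycomics database, 3228 in total, and kept only where the protein sequence was available. Binding is expressed as a within-array Z-score. This score was averaged across arrays of the same protein sequence at different concentrations or buffers and across linkers, and negative values can be read as non-binding.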
# [2] = target: Fuc(a1-2)[GalNAc(a1-3)]Gal
# Procedure, shortened: as §1
# [3] = target: Fuc(a1-2)[GalNAc(a1-3)]Gal(b1-4)Glc
# Procedure, shortened: as §1
# [4] = target: Fuc(a1-2)[GalNAc(a1-3)]Gal(b1-4)GlcNAc
# Procedure, shortened: as §1
# [5] = target: Fuc(a1-2)[GalNAc(a1-3)]Gal(b1-4)[Fuc(a1-3)]GlcNAc
# Procedure, shortened: as §1
# [6] = target: Fuc(a1-2)[GalNAc(a1-4)]Gal(b1-4)GlcNAc
# Procedure, shortened: as §1
# [7] = target: Fuc(a1-3)[Gal(b1-4)]GlcNAc(b1-2)Man(a1-3)[Fuc(a1-3)[Gal(b1-4)]GlcNAc(b1-2)Man(a1-6)]Man(b1-4)GlcNAc(b1-4)GlcNAc
# Procedure, shortened: as §1
# [8] = target: Fuc(a1-3)[Gal(b1-4)]GlcNAc(b1-4)Gal(b1-4)[Fuc(a1-3)]GlcNAc(b1-4)Gal(b1-4)[Fuc(a1-3)]GlcNAc
# Procedure, shortened: as §1
# Fuc(b1-3)GlcNAc = target: Fuc(b1-3)GlcNAc
# Procedure, shortened: as §1
# GlcA(b1-3)Gal = target: GlcA(b1-3)Gal
# Procedure, shortened: as §1
# GlcNAc(b1-6)GalNAc = target: GlcNAc(b1-6)GalNAc
# Procedure, shortened: as §1
# GlcNAc3Prop(b1-4)GlcNAc = target: GlcNAc3Prop(b1-4)GlcNAc
# Procedure, shortened: as §1
# Man(b1-4)GlcNAc = target: Man(b1-4)GlcNAc
# Procedure, shortened: as §1
# [9] = target: Neu5Ac(a2-3)Gal(b1-4)[Fuc(a1-3)]GlcNAc(b1-3)Gal(b1-4)[Fuc(a1-3)]GlcNAc(b1-3)Gal(b1-4)[Fuc(a1-3)]GlcNAc
# Procedure, shortened: as §1
# [10] = target: Neu5Ac(a2-8)Neu5Ac(a2-8)Neu5Ac
# Procedure, shortened: as §1
# Neu5Gc(a2-3)Gal(b1-4)Glc = target: Neu5Gc(a2-3)Gal(b1-4)Glc
# Procedure, shortened: as §1
binder,measurement,setting,value
GH98CBM (Clostridium perfringens) (protein) EVYALEESRDVYLSDLDWLNATHGDDTKSKIVQKNHPFTPGNNNQSTKISLKMEDGSISEFEKGLGTIAGSPSTITYDISGAGVTKFFSYLGIDRSANPINEQYAKVDKIEVVVDGKVIYSTINQFPNGLTYETPAIKVDLNIPENAKRLQLKSYAGEKTWGDEVVYADAKFTAKGDFVN,glycan array binding signal (z-score),[1],2.19
same,glycan array binding signal (z-score),[2],4.81
same,glycan array binding signal (z-score),[3],6.66
same,glycan array binding signal (z-score),[4],8.52
same,glycan array binding signal (z-score),[5],5.47
same,glycan array binding signal (z-score),[6],-0.209
same,glycan array binding signal (z-score),[7],0.041
same,glycan array binding signal (z-score),[8],-0.235
same,glycan array binding signal (z-score),Fuc(b1-3)GlcNAc,0.118
same,glycan array binding signal (z-score),GlcA(b1-3)Gal,-0.196
same,glycan array binding signal (z-score),GlcNAc(b1-6)GalNAc,-0.22
same,glycan array binding signal (z-score),GlcNAc3Prop(b1-4)GlcNAc,-0.189
same,glycan array binding signal (z-score),Man(b1-4)GlcNAc,-0.183
same,glycan array binding signal (z-score),[9],-0.233
same,glycan array binding signal (z-score),[10],-0.247
same,glycan array binding signal (z-score),Neu5Gc(a2-3)Gal(b1-4)Glc,-0.107
